# Reference: PubChem BioAssay (NCI)
# This is part of a sample that, as a whole, favours compounds with a hit. Of some 83,000 tested, about 20% had one in any assay.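 In brief: 96-well plates, 48 h treatment, single concentration, percent growth endpoint.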 A number with no mark means an inactive call. Active and inactive are the calls of the source. Rule for the calls: active = growth percent below 10; inactive = the rest.
# System: HL-60(TB) leukemia
# Assay: NCI-60 one-dose screen, 48 h (100 = growth as untreated, 0 = no growth, -100 = all killed)
# Conditions: 10 µM unless noted
row,Structure (SMILES),growth
1,NCCOc1ccccc1/C=C1\c2ccccc2-c2ccc([N+](=O)[O-])cc21,-59.3% (active)
2,Cc1cc2oc(=O)cc(CP(=O)(O)O)c2cc1O,111%
3,Nc1ccc(Cl)c(S(=O)(=O)O)c1,90.5%
4,NCCCNc1nc2ccccc2c2c(=O)c3cccc(Cl)c3sc12,-45% (active)
5,COc1ccc(/C(C#N)=C/c2cccc(OC)c2OC)cc1,76.7%
6,Cc1cc2nc(CS)[nH]c2cc1C,80.1%
7,COc1cc(C2=N/C(=C\c3cc4ccccc4nc3Oc3ccccc3)C(=O)N2C(=N)N)cc(OC)c1OC,77.2%
8,CCCCCN(CCCCC)CCCCCCCCN1CCCc2ccccc21,-14.2% (active)
9,O=C1C(Cl)=C(Nc2ccccc2)C(=O)C(Cl)=C1Nc1ccccc1,122%
10,CC(Cc1ccco1)C(=O)NC(N)=O (stereo not given),87.5%
11,COc1ccc(/C=C/C(=O)c2ccc(NC(=O)CSc3nnc(-c4ccc(OC)c(OC)c4)n3-c3ccccc3)cc2)cc1,54.8%
12,N#CC1=C(N)Oc2c(ccc3cccnc23)C1c1ccccc1 (stereo not given),13.3%
13,O=C(Nn1c2c(sc1=NC1CC1)C(=O)c1ccccc1C2=O)c1cc2ccc1CCc1ccc(cc1)CC2,2.39% (active)
14,CCOC(=O)C(C)(c1ccccc1)c1ccccc1,104%
15,NCC(=O)NC(CC(=O)O)C(=O)O (stereo not given),90.7%
16,COc1ccc(-c2nnc(COc3ccc(Cl)cc3Cl)o2)cc1OC,89.3%
17,COc1c(C2CC(=O)Nc3c2c(C)nn3-c2nc3ccccc3[nH]2)cc2c(c1OC)OCO2 (stereo not given),20.7%
18,c1ccc(C2Cc3ccccc3C2=NC2CCCCC2)cc1 (stereo not given),98.2%
19,CO[C@@H](C(=O)N1Cc2[nH]nc(NC(=O)c3ccc(N4CCN(C)CC4)cc3)c2C1)c1ccccc1,16.8%
20,O=C(CCCCCCCCC(=O)Nc1cccc(C2=NCCN2)c1)Nc1cccc(C2=NCCN2)c1,81.9%

row,Structure (SMILES),growth
1,CC[C@H]1OC(=O)[C@H](C)[C@@H](O[C@H]2C[C@@](C)(OC)[C@@H](O)[C@H](C)O2)[C@H](C)[C@@H](O[C@@H]2O[C@H](C)C[C@H](N(C)C)[C@H]2O)[C@](C)(OC)C/C(C)=C2/O[C@@]1(C)C=C2C,41.4%
2,Cc1nn(-c2ccc([N+](=O)[O-])cc2)c2ncnc(NCCc3ccccc3)c12,65.9%
3,Cn1cc(C2=C(c3cccc4ccccc34)C(=O)NC2=O)c2cc(Br)ccc21,107%
4,COc1ccc(Oc2c(I)cc(CC(NC(C)=O)C(=O)O)cc2I)cc1 (stereo not given),86.3%
5,CCOC(=O)c1c(C)nc2c(c1N)/C(=C/c1cccs1)C(=O)N2Cc1ccccc1,60.4%
6,COc1cc(/C=N/Nc2ncc(-c3cc4cc5c(cc4o3)OCO5)s2)cc(OC)c1OC,14.7%
7,C=CCN(/C=C1/C(=O)O[C@H](COC)[C@@]2(C)C1=C(O)C(=O)C1=C2[C@H](OC(C)=O)C[C@]2(C)C(=O)CC[C@@H]12)CC=C,5.66% (active)
8,O=C=NC(c1ccccc1)(c1ccccc1)c1ccccc1,102%
9,Cc1cc2oc(/C=C/c3ccccc3)cc(=O)c2c(C)c1Cl,80.8%
10,O=C(Nc1ccc(Nc2ncnc3sc4c(c23)CCOC4)cc1)Nc1ccc(Cl)c(C(F)(F)F)c1,98.9%
11,Cc1ccc(C(=O)Nc2ccc(CN3CCN(C)CC3)c(C(F)(F)F)c2)cc1C#Cc1cnc2cccnn12,-71.9% (active)
12,CCCCCCCC/C=C\CCCCCCCCOc1cccc(CC(=O)NCC[N+]2(C)CCCCC2)c1,28%
13,Cc1ccc(C[P+](c2ccccc2)(c2ccccc2)c2ccccc2)cc1,-63.4% (active)
14,C=C1C(=O)O[C@H]2[C@H]1CC/C(COC(=O)C(=O)c1c[nH]c3ccccc13)=C\CC[C@@]1(C)O[C@@H]21,-46.5% (active)
15,Cc1cc(/C=C/c2ccc3cc(N(C)C)ccc3[n+]2C)c(C)n1-c1ccccc1,-26.1% (active)
16,C/C=C(/C)C(=O)OC1C=C(CO)C(=O)C(OC(=O)C(C)(O)C(C)Cl)C1C(C)C (stereo not given),-25.3% (active)
17,CCCCCCCC(C)NCCO (stereo not given),101%
18,O=C1SCN(Cc2ccccc2)CN1Cc1ccccc1,70.7%
19,OC1CSSC1Cn1cnc2c(Nc3ccc(OCc4cccc(F)c4)c(Cl)c3)ncnc21 (stereo not given),-29.3% (active)
20,O=C(Nc1ncc(Cc2cc(C(F)(F)F)ccc2Cl)s1)C(=S)N1CCOCC1,98.1%
